# Assay outcomes: PubChem BioAssay, National Center for Advancing Translational Sciences (NCATS)
# VACV mCherry inh: inhibitors of vaccinia virus infection (mCherry reporter signal) | hit rate 0.63% among 310,000 | Potency, µM (highest dose often 36.5 µM), for the others: at the top dose activity change, negative = inhibition, usual class: inhibitors | Vaccinia virus mCherry reporter infection, fluorescence; calls by dose curve; tested in A549 cells; also: nearly all actives have a fitted effect of over 35% in size
# LASV entry inh: inhibitors of Lassa virus binding or cell entry. Potency, µM (titrated, usually from 37.9 µM), without a hit: top-dose activity change, negative = inhibition, usual class: inhibitors. hit rate 1.2% among 300,000. Lassa virus pseudotype entry inhibition, cell reporter; calls by dose curve; tested in HEK293 cells; also: nearly all actives have a fitted effect of over 50% in size
# Sm TGR inh: blocks Schistosoma mansoni thioredoxin glutathione reductase; purified TGR, DTNB reduction, TNB absorbance 405 nm; hit rate 3% among 360,000; AID 485364; Potency, µM (titrated, usually from 114 µM), for the others: at the top dose activity change, negative = inhibition, most hits filed as inhibitors; Q962Y6; active = well fitted inhibition curve with a large enough effect; inconclusive = small, poorly fitted or top-dose-only effect; inactive = no such curve, though single readings can be large or run the other way; also: nearly all actives have a fitted effect of over 60% in size
#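 Kinetic colorimetric format: TGR-catalysed, NADPH-driven DTNB reduction monitored via TNB absorbance. Enzyme dispensed at 20 nM; compound exposure 15 min at room temperature before reaction start.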
# FMDV inh: antivirals against foot and mouth disease virus; Potency, µM (series often up to 57.9 µM), inactives show at the highest dose activity change, negative = inhibition, hits mostly inhibitors; AID 1159524; FMDV antiviral cell-based qHTS; hit rate 1.2% among 410,000; calls by dose curve; tested in HEK293T cells; also: read-out not given here; nearly all actives have a fitted effect of over 45% in size
# MARV entry inh: inhibitors of Marburg virus binding or cell entry. hit rate 1.8% among 300,000. Potency, µM (doses to about 37.8 µM), inactives show at the highest dose activity change, negative = inhibition, usual class: inhibitors. Marburg virus pseudotyped entry inhibition, cell reporter; calls by dose curve; tested in HEK293 cells
# Vaccinia Venus: inhibitors of vaccinia virus (Venus reporter); hit rate 0.46% among 330,000; Vaccinia virus Venus reporter expression, fluorescence; Potency, µM (doses to about 36.5 µM), for the others: top-dose activity change, negative = inhibition, hits mostly inhibitors; calls by dose curve; tested in A549 cells; also: nearly all actives have a fitted effect of over 30% in size
# Numbers without * were called inactive; i = inactive; u = inconclusive; x = not tested or not shown; [ ] = another dose, or the depositor's remark. Rows were chosen to be rich in hits. Some 5.4% of all compounds tested hit in one or more screens of this group. % is scaled to controls: 0 for no effect and ±100 for the full control effect; potency is read from the fitted curve at half-maximal effect.
SMILES,VACV mCherry inh,LASV entry inh,Sm TGR inh,FMDV inh,MARV entry inh,Vaccinia Venus
COc1cccc(CNc2cc(CSc3ccc(Cl)cc3)nc(C)n2)c1,x,u,2.3%,12.6µM*,-7.8%,u
CSc1nnc(CNC(=O)/C=C/c2ccccc2Cl)n1-c1ccc(F)cc1,i,x,x,-2.0%,x,0.0%
COC(=O)c1cc(NC(=O)c2ccc3c(c2)N(Cc2cccc(Cl)c2)C(=O)c2ccccc2S3=O)cc(C(=O)OC)c1 (stereo unspecified),-16.8%,26.5%[46.1 µM],-1.6%,-10.9%,x,-13.8%
Cc1cc2c(cc1S(=O)(=O)N(CCN(C)C)Cc1ccccc1)OCC(=O)N2,-19.6%,-0.3%[46.1 µM],1.5%,4.5%,x,-15.8%
CCOc1cccc(CNc2ccc(O)cc2)c1OCc1ccc(Cl)cc1,23.5%,u,31.6µM*,u,-14.3%,20.9%
COc1ccc(OCc2ccc(-c3nc(C#N)c(NC(C)c4ccccc4)o3)o2)cc1 (stereo unspecified),-21.8%,6.9%[46.1 µM],5.6%,-18.0%,-1.6%[46.1 µM],-25.2%
OC1CCN(Cc2ccc3c(c2)CN(Cc2ccc(Oc4ncccn4)cc2)CCO3)CC1,i,x,x,-5.5%,x,-16.3%
Cc1cccc(NCc2ccc(O)c3ncccc23)c1,u,u,0.1µM*,-21.3%,u,-19.6%
CCCC(=O)NC(Oc1ccccc1Cl)C(Cl)(Cl)Cl (stereo unspecified),-18.7%,-8.8%,12.6µM*,x,1.5%,-17.4%
CCCCN(C=O)c1c(CC)nc2c(OCCOc3ccc(F)cc3)cccn12,11.5%,x,x,u,x,-7.1%
COc1ccc(/C=C2\CCc3c2nc2ccccc2c3C(=O)O)cc1OC,x,x,-14.8%,-18.7%,x,x
O=C(Nc1ncccn1)c1cc([N+](=O)[O-])cc([N+](=O)[O-])c1,-13.7%,0.4%,1.6%,-13.9%,-10.3%,-2.7%
C[C@@H](c1ccccc1)N1C(=O)[C@@H]2[C@H]3[C@H](O)[C@H](O)CC(=NNC(=O)OCc4ccccc4)[C@@H]3CC[C@H]2C1=O,x,x,x,x,-18.4%[14.2 µM],x
CCOc1ccc(NC(=O)CN2C(=O)C3(SCC(=O)N3c3ccc(F)cc3)c3ccccc32)cc1 (stereo unspecified),-17.4%,-7.1%[46.1 µM],8.0%,0.0%,x,-26.7%
Cc1cc(Cl)ccc1OCC(=O)N1CCCN(C(=O)COc2ccc(Cl)cc2C)CC1,-5.9%,u,-9.3%,u,14.6µM*,-16.7%
Cc1ccc(/C=C/C(=O)O)cc1S(=O)(=O)N(CCO)CCO,-21.0%,15.1%,22.4µM*,-7.1%,6.5%,-13.5%
CC/C=C\C/C=C\C/C=C\CCCCCCCCCCCC(=O)O,-14.0%[3.33 µM],x,x,-17.6%[6.7 µM],x,-18.1%[3.33 µM]
NC(=O)/C=C/C(=O)Nc1ccc(Cl)cc1,-1.4%,u,3.55µM*,-0.4%,u,-0.8%
Cc1nnc(NC(=O)C2CCN(S(=O)(=O)c3cc([N+](=O)[O-])ccc3Cl)CC2)o1,x,x,35.5µM*,-11.5%,x,x
COc1cc(/C=C(\NC(C)=O)C(=O)Nc2cccc(O)c2)ccc1OC(C)=O,-9.3%,13.3%,50.1µM*,22.3%,0.4%,-5.0%
CCn1nc(/C=C/c2ccccc2)nc2c(=O)n(C)c(=O)nc1-2,2.51µM*,7.94µM*,-34.6%,2.51µM*,0.708µM*,2.82µM*
CCCCN(C(=O)C1CCC(CNS(=O)(=O)c2cccc3nsnc23)CC1)c1ccccc1 (stereo unspecified),-23.9%,u,-1.2%,u,u,-15.0%
CN(C)CCCOC(=O)c1cc2ccccc2o1,x,-2.8%,u,7.1%,1.1%,u
CC1=NN(/C(=N\c2nnc(C)s2)Nc2ccc(C(C)(C)C)cc2)[C@H](c2ccc(C)cc2)S1,x,-18.3%,-1.3%,-16.6%,8.2µM*,x
Cc1ccc(CSc2nc3ccc(NC(=O)COc4ccccc4)cc3s2)cc1,u,-0.5%[46.1 µM],3.4%,-28.7%,-14.6%[46.1 µM],u
SMILES,VACV mCherry inh,LASV entry inh,Sm TGR inh,FMDV inh,MARV entry inh,Vaccinia Venus
Cc1c(C)c2ccc(OCc3ccc(C(=O)O)o3)c(C)c2oc1=O,x,4.11µM*,0.0%,17.8µM*,u,x
CCOC(=O)c1c(-c2ccc(C)cc2C)csc1NC(=O)c1ccccc1Cl,-13.3%,2.0%[46.1 µM],-4.4%,-16.3%,x,3.0%
Oc1ccc(/C=N/n2c(-c3ccco3)csc2=Nc2cccnc2)c(O)c1,10µM*,u,-18.3%,-29.1%,u,10µM*
CCN(CC)S(=O)(=O)c1ccc2oc(C(=O)NCc3ccc(F)cc3)c(C)c2c1,x,5.8µM*,-8.2%,u,u,x
COc1ccc(CNC(=O)c2cccc3c(-c4cnn(C)c4)coc23)cc1OC,-29.2%,x,x,15.8µM*,x,-16.0%
CCN(CC)S(=O)(=O)c1ccc2oc(C(=O)Nc3cc(C)ccc3OC)c(C)c2c1,-20.8%,21.9%[46.1 µM],0.4%,-23.7%,x,-21.9%
CCOC(=O)c1c(N)sc(=S)c2c1CCC2,-13.2%,19.9%,15.8µM*,-24.7%,2.3%,-5.9%
